Measurements taken from PubChem BioAssay (EPA / NIEHS).
Active and inactive are the calls of the source. Rule for the calls: active = hit-call score of the fitted dose curve at least 0.9, where 1 is the maximum; inactive = score below 0.9.

assay: CEETOX_H295R_11DCORT: CeeTox H295R High-throughput Steroidogenesis Assay for 11-Deoxycortisol (11DCORT) (AID 2283432); conditions: actives raise or lower the signal;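 for AC50: 11-deoxycortisol secreted into the medium measured by LC-MS/MS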
Description: CEETOX_H295R is a cell-based, multiplexed-readout assay that uses H295R, a human adrenal gland cell line, with measurements taken at 48 hours after chemical dosing in a 96-well plate.CEETOX_H295R_11DCORT is one of 23 assay component(s) measured or calculated from the CEETOX_H295R assay. It is designed to make measurements of hormone induction, a form of inducible reporter, as detected with absorbance signals by HPLC-MS-MS technology.Data from the assay component CEETOX_H295R_11DCORT was analyzed into 1 assay endpoint. This assay endpoint, CEETOX_H295R_11DCORT, was analyzed with bidirectional fitting relative to DMSO as the negative control and baseline of activity. Using a type of inducible reporter, gain or loss-of-signal activity using HPLC-MS-MS was used to understand synthesis of 11-Deoxycortisol in H295R cell line at 48hr of chemical exposure. To generalize the intended target to other relatable targets, this assay endpoint is annotated to the steroid hormone intended target family, where the subfamily is glucocorticoids.
Cell culture and media preparation procedures were conducted in accordance with OECD Test No. 456 guidelines, with minor modifications. H295R cells (ATCC CRL-2128) were expanded for 5 passages and frozen in batches in liquid nitrogen. Prior to the steroidogenesis assay, H295R cells were thawed and passed at least 4 times. The maximum passage was 10. Cells were maintained in a 1:1 mixture of DMEM/F12 supplemented with 5ml/L ITS+ Premix (BD Bioscience) and 12.5 ml/L Nu-Serum (BD Bioscience). After seeding cells into 96-well plates at 50-60% confluency, cells were allowed to adhere overnight. Prior to chemical testing, culture medium was replaced with 175 uL medium containing 10 uM forskolin to stimulate steroidogenesis for 48 hours. Following prestimulation, forskolin medium was replaced with medium containing test chemical solubilized in DMSO (ensuring a final concentration of 0.1% DMSO). Test chemicals were incubated for 48 hours, then the medium was removed and split into 2 vials containing approximately 75uL each, and stored at -80 C prior to hormone analysis. For steroid quantification, media samples were shipped to OpAns, LLC (Durham, NC) on dry ice, and samples were thawed to room temperature prior to liquid-liquid extraction. Steroid hormones were extracted from media samples using methyl tertbutyl ether (MTBE). An extra derivatization with dansyl chloride was included for estrogen (estrone and estradiol) detection only. Steroid hormones were separated by HPLC, eluted using a reverse phase C18 gradient with electrospray positive ionization, followed by quantification by tandem mass spectrometry (MS/MS). Data were acquired on a MassHunter Workstation Acquisition version B03.01 (Agilent Technologies, Inc.) and processed using MassHunter Quantitative Analysis for QQQ. Accuracy was determined for each hormone analyte from 3 standards to determine upper and lower limits of quantification (ULOQ and LLOQ, respectively) using a 7-point standard curve. Precision and accuracy of the extraction and quantification methods were calculated as the percent relative standard deviation (%RSD) of the spiked standards and percent spiked standard recovered, respectively. The goal was to achieve 100% accuracy (i.e., recover all spiked-in standard at quantification with minimal loss during run time) and good precision (i.e., have %RSD <15% to ensure reproducibility). Test medium was removed following chemical exposure, and cell viability was evaluated in the same wells by MTT. MTT procedures were as follows: after removal of test medium, 500 uL of 0.5 mg/ml of 3-[4,5-dimethylthiazol-2-y]2,5-diphenyltetrazoliumbromide solution was added to the cells. Following a 4-hour incubation at 37 C and 5% CO2 to allow formazan-crystal formation, the MTT solution was removed and blue formazan salt crystals were solubilized using 500uL anhydrous isopropanol with shaking for 20 minutes. […]

Structure (SMILES)	AC50	outcome
CC(=O)N1CCN(c2ccc(OC[C@H]3CO[C@](Cn4ccnc4)(c4ccc(Cl)cc4Cl)O3)cc2)CC1	783 nM (active)	–
CC(C)(c1cc(Br)c(O)c(Br)c1)c1cc(Br)c(O)c(Br)c1	–	inactive
Cc1cc2c(cc1C(F)(F)F)N(C(=O)Nc1ccc(Oc3cccnc3C)nc1)CC2	381 nM (active)	–
Cc1oc2c(NC(=O)c3c(Cl)cccc3Cl)cccc2c1C(C)(C)O	3010 nM (active)	–
Cc1ccc2oc(CN(Cc3ccccc3)C(=O)Nc3c(F)cc(F)cc3F)c(-c3ccc(Cl)cc3)c2c1	–	inactive
O=C(Nc1ccc(Cl)cc1)Nc1ccc(Cl)c(Cl)c1	599 nM (active)	–
Cc1c2ccccc2c(C)c2c1ccc1ccccc12	–	inactive
Clc1ccccc1C(c1ccccc1)(c1ccccc1)n1ccnc1	142 nM (active)	–
CCCCCCCCN(C)CCCCCCCC	–	inactive
NC(=O)c1nc(-c2cccc(-c3cc(F)ccc3OCC(F)(F)C(F)(F)F)c2)n[nH]1	–	inactive
C[C@]12CC[C@@H]3c4ccc(O)cc4CC[C@H]3[C@@H]1CC[C@H]2O	3520 nM (active)	–
CCCCCCCCCCCC[N+](C)(C)C	–	inactive
O=C(O)Cn1c(=O)n(Cc2ccc(Br)cc2F)c(=O)c2ccc(Cl)cc21	–	inactive
Clc1cc(Cl)c2c(c1)N=C1CCCCCN1C2	–	inactive
CN1C(=O)N(c2ccccc2Br)Cc2cnc(Nc3ccc4c(c3)OCC(CO)O4)nc21 (stereo not drawn)	723 nM (active)	–
O=c1c(-c2ccc(O)cc2)coc2cc(O)cc(O)c12	11900 nM (active)	–
OC12N=C(c3ccccc3)SC1Cc1cc(Cl)ccc12 (stereo not drawn)	32800 nM (active)	–
CCCCCCCCOC(=O)c1cc(O)c(O)c(O)c1	–	inactive
Oc1ccc2ccccc2c1	–	inactive
COc1cccc([C@H](O)C2CCN(CCc3ccc(F)cc3)CC2)c1OC	27000 nM (active)	–
CC(C)(C)c1cc(/C=C2\SC(N)=NC2=O)cc(C(C)(C)C)c1O	–	inactive
O=C1CCC(C2CCCCC2)CC1	–	inactive
CCCCOC(=O)c1ccc(O)cc1	–	inactive
